The results in this text go back to PubChem BioAssay AID1020 (Sanford-Burnham Center for Chemical Genomics, 2008).

The whole screen tested about 200,000 compounds, of which about 240 (0.12%) were called active. The entries come from a sample that favours actives as a whole. Values without a mark were called inactive. Cut-off read from the data, not from the text of the source: active = inhibition above about 50%; inactive = the rest.

What is called inhibition is the change of the read-out against control, counted positive when it falls.

In this assay the test system is glucose-6-phosphate dehydrogenase [Leuconostoc mesenteroides]. Nature of the assay: bacterial G6PDH enzyme inhibition, coupled readout – biochemical, Leuconostoc mesenteroides enzyme, counter-screen for G6PDH-coupled screening assays (AID 1020). The conditions noted are these: Purified L. mesenteroides G6PDH, diaphorase/resazurin coupled fluorescence, 45 min; at 5 µM; hits give high values.
Turning to `COc1ccc(N2CCN(C(=O)c3ccc4c(Cl)c5c(nc4c3)CCCC5)CC2)cc1`, the inhibition is 17.9%.

Regarding `CS(=O)(=O)c1ccc2nc(NC(=O)c3ccc(Cl)nc3)sc2c1`, the inhibition is -4.6%.

With `Oc1c(C(c2ccccn2)N2CCOCC2)ccc2cccnc12` (stereo not drawn), the inhibition is 50.6% (active).

As for `CCN(CC)C(=O)Cn1cc(S(=O)(=O)CC(=O)NCc2ccc3c(c2)OCO3)c2ccccc21`, the inhibition is 2.6%.

With `CCOc1cc(NS(=O)(=O)c2ccc(OC)cc2)c(OCC)cc1NC(C)=O`, the inhibition is 6.7%.

In the case of `Clc1ccc2nc(CSc3ccccc3)cn2c1`, the inhibition is 5%.

Take `O=C(Nn1cnnc1)c1ccc([N+](=O)[O-])cc1`: the inhibition is 6%.

On to `O=C(O)/C=C/c1cn(Cc2ccccc2)nc1-c1cccs1`, for which the inhibition is 2%.

Turning to `NS(=O)(=O)c1ccc(NC(=O)COC(=O)C2(c3ccc(F)cc3)CCCC2)cc1`, the inhibition was 16.5%.

As for `Cc1csc(Nc2ccc(Cl)cc2)[n+]1-c1ccc(Cl)cc1`, the inhibition is -4%.

As to `CCOc1cc(C(=O)OCC(=O)Nc2cccc(C)c2)ccc1OCC(=O)N1CCOCC1`, the inhibition was -19.1%.

Regarding `CC(C)CNC(=S)NC(=O)c1ccc(Cl)cc1`, the inhibition is 4.7%.

For `COc1cccc(CC(=O)N2CCCC(CCC(=O)N3CCN(c4ccccn4)CC3)C2)c1` (stereo not drawn), the inhibition is 2.5%.

For the compound `COc1ccc(/C=N/S(=O)(=O)c2ccccc2)cc1OC`, the inhibition was 8.4%.

With `Cc1ccc(NC(=O)OCCNC(=O)c2ccncc2)cc1`, the inhibition is 7.9%.

With `O=C(N/N=C/c1ccccn1)C12CC3CC(CC(C3)C1)C2`, the inhibition is 1.5%.

On to `O=C(Nc1ccc(Cl)cc1)C1c2cccc[n+]2CC(=O)N1Cc1ccc2c(c1)OCO2` (stereo not drawn), for which the inhibition is 10.2%.

Take `Cc1c(Br)c([N+](=O)[O-])nn1CC(=O)Nc1sc2c(c1C(=O)OC(C)C)CCC(C)C2` (stereo not drawn): the inhibition was -7.9%.

`COC(=O)C1=NNC2(c3ccc(C)cc3)C(=O)N(c3cccc(C)c3C)C(=O)C12` (stereo not drawn): the inhibition was 5.9%.

As to `O=C(COC(=O)c1cnccn1)Nc1cccc2ccccc12`, the inhibition was 4.3%.

As for `CC(C)(C)N(CC#CCC(O)(c1ccccc1)C1CCCC1)CCO` (stereo not drawn), the inhibition was 13.4%.

On to `CC1=C/C(=N\S(=O)(=O)c2ccccc2)C(C(C)C)=CC1=O`, for which the inhibition was 1.5%.

Take `Cc1ccccc1NC(=S)NNC(=O)c1cccc(Br)c1`: the inhibition was 1.2%.

On to `CC(C)CC[n+]1ccn(C2=C([O-])c3ccccc3C(=O)/C2=N\S(=O)(=O)c2ccccc2)c1`, for which the inhibition was 52.9% (active).

Take `Cc1ccc2cc(C)c(N3CCC(C)CC3)nc2c1`: the inhibition was 12.3%.

Turning to `CCOC(=O)c1ccc[n+](CC(=O)Nc2ccccc2OC(F)F)c1`, the inhibition was 6.3%.

With `COC1=CCC2([N+](=O)[O-])CN(CC(=O)O)CC1([N+](=O)[O-])C2` (stereo not drawn), the inhibition was -3.5%.

With `COc1ccc(-c2cc(C(=O)NC(Cc3c[nH]c4ccccc34)C(=O)O)c(C)o2)cc1OC` (stereo not drawn), the inhibition was 6.7%.

For the compound `Cc1ccc(S(=O)(=O)N(CC(=O)Nc2cccc([N+](=O)[O-])c2)Cc2ccc(Cl)cc2)cc1`, the inhibition was -21.7%.

As to `O=[N+]([O-])c1cccc(-c2nnc3c4ccccc4c4ccccc4n23)c1`, the inhibition was 9.1%.

`CC(C(=O)N=Nc1c(O)n(C)c2ccc(Br)cc12)n1cnc2ccccc2c1=O` (stereo not drawn): the inhibition is -0.8%.

In the case of `CCOc1ccccc1NC(=O)C1CCCN(C(=O)Nc2ccccc2)C1` (stereo not drawn), the inhibition was 4.5%.

With `O=C1NC(c2ccccc2)CCC1(Cl)Cl` (stereo not drawn), the inhibition is -1%.

On to `Cc1oc2c(c1C(=O)N1CCOCC1)C(=O)c1ccccc1C2=O`, for which the inhibition was 57.7% (active).

With `Cn1c(N)c(C(=O)COC(=O)c2ccccc2NCc2ccco2)c(=O)n(C)c1=O`, the inhibition is 0.8%.

Consider `COCC(C)n1c(C)cc(C(=O)CSc2cc(C)c3ccccc3n2)c1C` (stereo not drawn), for which the inhibition was -2.6%.

For `CCc1n[nH]c(=S)n1/N=C/c1c[nH]c2ccc(Br)cc12`, the inhibition is -2.8%.

In the case of `Cc1cccc(-c2nc3ccccc3c(=O)n2NC(=O)Cc2ccc(Cl)cc2)c1`, the inhibition was 12.9%.

As to `O=[N+]([O-])c1cc(S(=O)(=O)CCCN2CCOCC2)ccc1F`, the inhibition was 10.3%.

Take `C/C(=N\OC(=O)c1ccccc1)c1c(C)nc2cc(C)ccn12`: the inhibition was 1.1%.

Take `COC(=O)c1c(NC(=O)COC(=O)[C@@H](NS(=O)(=O)c2ccccc2)C(C)C)sc2c1CCC2`: the inhibition was -20.8%.

Take `CCC1CCCCN1C(=S)Nc1ccc(SC(F)F)cc1` (stereo not drawn): the inhibition was -14.7%.

Turning to `Cc1nc2sc(C(c3ccco3)N3CCOCC3)c(O)n2n1` (stereo not drawn), the inhibition was -0.1%.

Regarding `O=C(CN1C(=O)c2cccc3cccc(c23)C1=O)N1CCCCC1`, the inhibition is -0.3%.

On to `CCOC(=O)C1CN(S(=O)(=O)c2ccc(F)cc2)C1`, for which the inhibition is 4.5%.

As for `Cc1ccccc1C(=O)OC1OC(=O)C(Cl)=C1Nc1ccccc1` (stereo not drawn), the inhibition was 2.3%.

Consider `CCNC(=S)N(CCc1c(C)[nH]c2ccc(C)cc12)Cc1ccco1`, for which the inhibition was 13.2%.

For `S=c1[nH]ccn1-c1ccc(Cl)cc1`, the inhibition is 1.9%.

For the compound `O=C(/C=C/c1ccccc1[N+](=O)[O-])OC1CCCCC1=O` (stereo not drawn), the inhibition was 3%.

`Cc1ccnc2nc(C(=O)Nc3nnc(-c4ccccc4)o3)nn12`: the inhibition is 4.6%.

As to `CC(=O)Oc1c(C(=O)c2nnc(C)o2)c(=O)n(Cc2ccccc2)c2ccccc12`, the inhibition was 2.5%.

Regarding `NC1=NN(c2cccc(C(=O)O)c2)C(=O)C1`, the inhibition was 19.2%.

In the case of `OCCNCCOc1ccc(Cl)c(Cl)c1`, the inhibition was 3.7%.

Regarding `O=C(/C=C/c1ccc(Cl)c([N+](=O)[O-])c1)c1cccnc1`, the inhibition was 0.4%.

Take `O=C(NC(=S)NC1CCSC1=O)c1ccccc1F` (stereo not drawn): the inhibition was 13.8%.

Turning to `O=C(CSc1nnc(SCc2ccc(Cl)cc2)s1)N/N=C/c1ccccc1Cl`, the inhibition is -21.5%.

`COc1cccc(NC(=O)c2ccc3c(SCC(=O)O)c4c(nc3c2)CCCC4)c1`: the inhibition was 6%.

Regarding `CSc1ccc(CNCCN2CCOCC2)cc1`, the inhibition is 11%.

Take `CN1CCN(CC#CCC2(O)c3ccccc3-c3ccccc32)CC1`: the inhibition is 4.1%.

For the compound `O=C(N/N=C/c1ccco1)c1ccc(C(=O)N/N=C/c2ccco2)o1`, the inhibition was 2.5%.

Consider `O=C(N/N=C/c1ccc(OCc2ccccc2)cc1)c1ccc(O)cc1`, for which the inhibition is 4.1%.

With `CCOC(=O)Cc1cc(=O)[nH]c(=O)[nH]1`, the inhibition was 4.9%.

Regarding `CCC(C)(C)NC(=O)C1c2ccccc2Oc2ccccc21`, the inhibition was 3.6%.

Regarding `CC1(C)C2CC=C(/C=N/NC(=O)c3ccc(Cl)cc3)C1C2` (stereo not drawn), the inhibition was 6.3%.

Turning to `CCc1ccc(N2CC(O)=C(c3nc4ccccc4c(=O)[nH]3)C2=N)cc1`, the inhibition is 16.2%.

Turning to `CCOC(=O)N1CCN(C(c2cccnc2)c2ccc3cccnc3c2O)CC1` (stereo not drawn), the inhibition is 23.8%.

As for `O=C(Nc1ccc(-c2ccc3nncn3n2)cc1)C1CCCCC1`, the inhibition was 3.6%.

`Cc1cccc(OCCC(=O)Nc2cc(S(=O)(=O)N3CCCCC3)ccc2N2CCOCC2)c1`: the inhibition was 5.4%.

For `Cc1nc2scc(-c3cccs3)c2c(=O)n1N`, the inhibition is 0%.

For `COC(=O)c1nc(NC(=O)c2ccc(F)cc2)n[nH]1`, the inhibition is -4.4%.

In the case of `COc1ccc(Cn2c(-c3ccc(Cl)cc3)c[n+]3ccccc23)cc1`, the inhibition was -9.3%.

For the compound `CCOC(=O)c1cnc2[nH]c3ccccc3n2c1=O`, the inhibition was 5%.

Regarding `CC(C)(C)NC(=O)CN(C(=O)c1csnn1)c1ccccc1-c1ccccc1`, the inhibition is 9.8%.

With `CCOC(=O)/C=C/C(=O)OCC(=O)NC(c1ccccc1)c1ccccc1`, the inhibition was 9.9%.

With `O=C(c1cn2ccccc2n1)N1CCc2c([nH]c3ccccc23)C1c1ccccn1` (stereo not drawn), the inhibition was 16.7%.

With `O=C(NCc1ccccc1Cl)C1CCN(S(=O)(=O)N2CCOCC2)CC1`, the inhibition was 4.2%.

On to `CC[N+]1(CC)CC2=Cc3ccccc3CC2C1` (stereo not drawn), for which the inhibition is 0.9%.

For `CCOC(=O)C(C)Oc1cccc2c(=O)n(CC(=O)NCCc3ccc(OC)c(OC)c3)ccc12` (stereo not drawn), the inhibition was 12.1%.

Consider `CC1CCCCN1C(=S)NCc1ccccc1` (stereo not drawn), for which the inhibition is -13%.

`Cc1ccc(COc2ccc(C(=O)NN)cc2)cc1`: the inhibition was 10.9%.

Regarding `COC(=O)CC(=O)N1CCN(c2ccc(Cl)c(Cl)c2)CC1`, the inhibition is -3.9%.

Turning to `COC(=O)c1ccc(NC(=S)NN2CCOCC2)cc1`, the inhibition was -2.2%.

On to `O=C(CC1NCCNC1=O)Nc1cc(Cl)cc(Cl)c1` (stereo not drawn), for which the inhibition was -3.6%.
